In ChEMBL document CHEMBL1961873, “Compounds: GSK PKIS; Assays: Nanosyn kinase panel” (2012):

Experiments:
[1] = molecular target: MAP/microtubule affinity-regulating kinase 3 (Homo sapiens) (UniProt P27448); settings: at 1 µM;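 note: reported values are averaged percent inhibition of MARK3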
[2] = molecular target: T1, MAP/microtubule affinity-regulating kinase 4 (Homo sapiens) (UniProt Q96L34); settings: at 0.1 µM
T1 sequence (whole entry): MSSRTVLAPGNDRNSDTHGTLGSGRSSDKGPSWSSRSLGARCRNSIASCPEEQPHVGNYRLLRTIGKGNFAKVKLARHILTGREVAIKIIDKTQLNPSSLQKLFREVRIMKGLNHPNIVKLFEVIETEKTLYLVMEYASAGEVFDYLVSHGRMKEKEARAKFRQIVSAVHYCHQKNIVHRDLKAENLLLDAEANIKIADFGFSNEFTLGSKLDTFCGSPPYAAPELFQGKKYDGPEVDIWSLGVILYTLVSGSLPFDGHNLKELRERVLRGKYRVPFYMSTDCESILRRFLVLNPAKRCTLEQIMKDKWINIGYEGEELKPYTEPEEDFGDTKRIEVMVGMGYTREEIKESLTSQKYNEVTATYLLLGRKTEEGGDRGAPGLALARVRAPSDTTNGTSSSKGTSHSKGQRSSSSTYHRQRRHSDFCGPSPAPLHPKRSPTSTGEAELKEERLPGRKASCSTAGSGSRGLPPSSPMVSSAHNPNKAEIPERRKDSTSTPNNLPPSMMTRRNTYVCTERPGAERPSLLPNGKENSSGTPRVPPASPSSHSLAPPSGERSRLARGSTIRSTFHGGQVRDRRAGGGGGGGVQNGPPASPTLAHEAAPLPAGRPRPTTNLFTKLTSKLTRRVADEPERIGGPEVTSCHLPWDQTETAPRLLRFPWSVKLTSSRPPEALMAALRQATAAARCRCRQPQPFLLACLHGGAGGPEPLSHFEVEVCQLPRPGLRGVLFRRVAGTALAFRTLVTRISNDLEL

[3] = molecular target: T1, MAP/microtubule affinity-regulating kinase 4 (Homo sapiens); settings: at 1 µM
[4] = molecular target: Maternal embryonic leucine zipper kinase (Homo sapiens) (UniProt Q14680); settings: at 0.1 µM
[5] = molecular target: Maternal embryonic leucine zipper kinase (Homo sapiens) (UniProt Q14680); settings: at 1 µM
[6] = molecular target: MAP kinase-interacting serine/threonine-protein kinase 1 (Homo sapiens) (UniProt Q9BUB5); settings: at 0.1 µM
[7] = molecular target: MAP kinase-interacting serine/threonine-protein kinase 1 (Homo sapiens) (UniProt Q9BUB5); settings: at 1 µM
[8] = molecular target: MAP kinase-interacting serine/threonine-protein kinase 2 (Homo sapiens) (UniProt Q9HBH9); settings: at 0.1 µM
[9] = molecular target: MAP kinase-interacting serine/threonine-protein kinase 2 (Homo sapiens) (UniProt Q9HBH9); settings: at 1 µM
[10] = molecular target: Serine/threonine-protein kinase MARK2 (Homo sapiens) (UniProt Q7KZI7); settings: at 0.1 µM;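 note: mean percent inhibition of PAR-1Balpha kinase activity, reported from the GSK PKIS screen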
Sequence of Serine/threonine-protein kinase MARK2 (Homo sapiens) (Q7KZI7 whole entry): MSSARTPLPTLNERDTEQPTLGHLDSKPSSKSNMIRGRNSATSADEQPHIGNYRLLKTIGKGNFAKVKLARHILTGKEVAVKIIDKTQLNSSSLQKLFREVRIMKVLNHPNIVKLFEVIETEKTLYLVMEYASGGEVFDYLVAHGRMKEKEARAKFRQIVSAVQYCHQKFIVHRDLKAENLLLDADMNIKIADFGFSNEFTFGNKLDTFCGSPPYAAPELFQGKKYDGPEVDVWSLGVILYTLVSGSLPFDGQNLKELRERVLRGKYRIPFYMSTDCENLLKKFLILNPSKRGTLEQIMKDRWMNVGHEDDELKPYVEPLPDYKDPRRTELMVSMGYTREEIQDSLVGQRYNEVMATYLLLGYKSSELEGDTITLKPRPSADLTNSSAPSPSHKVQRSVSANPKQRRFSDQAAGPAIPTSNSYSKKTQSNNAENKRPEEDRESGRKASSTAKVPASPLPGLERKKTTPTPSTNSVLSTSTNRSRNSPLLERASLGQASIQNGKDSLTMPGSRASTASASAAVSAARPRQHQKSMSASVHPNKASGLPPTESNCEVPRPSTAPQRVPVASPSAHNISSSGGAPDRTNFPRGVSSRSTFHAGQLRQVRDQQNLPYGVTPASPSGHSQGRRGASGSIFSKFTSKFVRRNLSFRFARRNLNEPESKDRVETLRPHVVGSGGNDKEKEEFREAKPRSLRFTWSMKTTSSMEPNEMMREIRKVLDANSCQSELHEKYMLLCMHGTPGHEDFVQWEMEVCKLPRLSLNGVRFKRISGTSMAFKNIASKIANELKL

Sequence of MAP kinase-interacting serine/threonine-protein kinase 1 (Homo sapiens) (Q9BUB5 whole entry, looked up): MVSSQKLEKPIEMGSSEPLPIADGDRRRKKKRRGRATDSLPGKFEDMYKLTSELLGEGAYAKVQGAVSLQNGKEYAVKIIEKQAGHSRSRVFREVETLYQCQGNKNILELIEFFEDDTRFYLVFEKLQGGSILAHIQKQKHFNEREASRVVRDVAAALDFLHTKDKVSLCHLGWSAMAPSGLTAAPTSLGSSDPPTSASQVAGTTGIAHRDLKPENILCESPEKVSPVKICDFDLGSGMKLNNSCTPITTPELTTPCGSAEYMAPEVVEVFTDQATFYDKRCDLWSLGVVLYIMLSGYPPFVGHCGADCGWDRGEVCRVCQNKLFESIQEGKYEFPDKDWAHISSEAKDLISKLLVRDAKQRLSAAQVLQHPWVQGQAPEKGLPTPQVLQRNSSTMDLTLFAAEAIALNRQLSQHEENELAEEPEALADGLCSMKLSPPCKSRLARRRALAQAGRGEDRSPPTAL
Sequence of Maternal embryonic leucine zipper kinase (Homo sapiens) (Q14680 whole entry, looked up): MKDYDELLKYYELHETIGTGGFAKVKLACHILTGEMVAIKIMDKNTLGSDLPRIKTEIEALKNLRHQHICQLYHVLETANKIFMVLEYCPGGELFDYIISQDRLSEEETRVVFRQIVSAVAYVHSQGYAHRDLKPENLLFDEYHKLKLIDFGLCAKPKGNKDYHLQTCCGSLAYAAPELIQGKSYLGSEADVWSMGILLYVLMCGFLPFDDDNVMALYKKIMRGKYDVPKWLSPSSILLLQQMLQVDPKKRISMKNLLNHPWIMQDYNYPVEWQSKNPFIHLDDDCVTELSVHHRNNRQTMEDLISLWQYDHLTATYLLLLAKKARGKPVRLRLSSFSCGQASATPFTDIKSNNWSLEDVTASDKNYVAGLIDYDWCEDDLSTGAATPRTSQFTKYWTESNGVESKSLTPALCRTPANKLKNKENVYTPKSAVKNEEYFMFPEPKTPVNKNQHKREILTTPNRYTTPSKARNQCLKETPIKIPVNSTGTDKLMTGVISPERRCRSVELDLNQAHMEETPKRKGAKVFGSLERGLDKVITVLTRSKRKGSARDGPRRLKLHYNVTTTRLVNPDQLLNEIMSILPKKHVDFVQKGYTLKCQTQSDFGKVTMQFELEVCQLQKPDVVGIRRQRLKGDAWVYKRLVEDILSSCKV
Sequence of MAP kinase-interacting serine/threonine-protein kinase 2 (Homo sapiens) (Q9HBH9 whole entry, looked up): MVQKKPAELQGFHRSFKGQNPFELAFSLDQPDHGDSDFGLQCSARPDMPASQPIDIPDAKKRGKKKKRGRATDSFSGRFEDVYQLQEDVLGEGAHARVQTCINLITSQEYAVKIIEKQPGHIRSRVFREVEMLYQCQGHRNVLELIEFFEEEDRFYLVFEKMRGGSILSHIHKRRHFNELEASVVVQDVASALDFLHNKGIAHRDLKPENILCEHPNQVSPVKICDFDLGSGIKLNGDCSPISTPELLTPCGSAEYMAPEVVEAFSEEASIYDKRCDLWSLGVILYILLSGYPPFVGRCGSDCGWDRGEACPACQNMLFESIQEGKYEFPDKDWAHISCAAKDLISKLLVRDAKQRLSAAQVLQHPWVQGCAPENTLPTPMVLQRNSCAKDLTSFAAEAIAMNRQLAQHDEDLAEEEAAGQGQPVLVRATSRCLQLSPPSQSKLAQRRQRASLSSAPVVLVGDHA
Sequence of MAP/microtubule affinity-regulating kinase 3 (Homo sapiens) (P27448 whole entry, looked up): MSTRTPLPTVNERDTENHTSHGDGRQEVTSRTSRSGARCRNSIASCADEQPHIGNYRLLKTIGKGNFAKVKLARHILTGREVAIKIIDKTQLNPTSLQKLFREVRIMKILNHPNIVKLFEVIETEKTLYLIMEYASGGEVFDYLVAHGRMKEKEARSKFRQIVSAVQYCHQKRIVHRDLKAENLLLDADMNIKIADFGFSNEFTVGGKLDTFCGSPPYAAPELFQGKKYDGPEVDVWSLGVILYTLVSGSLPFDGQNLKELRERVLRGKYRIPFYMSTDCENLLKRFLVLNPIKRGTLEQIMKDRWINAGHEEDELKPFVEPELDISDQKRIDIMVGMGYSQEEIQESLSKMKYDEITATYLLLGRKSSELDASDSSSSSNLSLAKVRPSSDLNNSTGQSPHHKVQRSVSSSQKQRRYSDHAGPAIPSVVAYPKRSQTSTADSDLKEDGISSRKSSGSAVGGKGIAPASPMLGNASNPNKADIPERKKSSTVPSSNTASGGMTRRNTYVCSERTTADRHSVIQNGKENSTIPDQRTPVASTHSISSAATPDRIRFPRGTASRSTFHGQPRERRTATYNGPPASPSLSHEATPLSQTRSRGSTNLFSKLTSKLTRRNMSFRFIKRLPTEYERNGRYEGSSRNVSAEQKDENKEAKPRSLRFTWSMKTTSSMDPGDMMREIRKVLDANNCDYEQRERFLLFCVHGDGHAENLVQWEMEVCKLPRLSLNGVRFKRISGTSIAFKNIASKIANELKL

Row | SMILES | inhibition [1] [%] | inhibition [2] [%] | inhibition [3] [%] | inhibition [4] [%] | inhibition [5] [%] | inhibition [6] [%] | inhibition [7] [%] | inhibition [8] [%] | inhibition [9] [%] | inhibition [10] [%]
1 | COc1cc(Nc2nccc(-c3cnn4ncccc34)n2)cc(OC)c1 | 34.1 | 3.44 | 22.1 | 7.1 | 43.9 | 1.97 | 10.2 | 3.13 | 17.2 | 2.81
2 | C[C@@H](Oc1cc(-n2cnc3ccc(OC[C@@H](O)CO)cc32)sc1C(N)=O)c1ccccc1Cl | 5.81 | 1.02 | 5.24 | -2.58 | 3.21 | -0.74 | 2.69 | 0.15 | 2.94 | -0.27
3 | COc1cccc(-n2ncc3c(N/N=C/c4ccc(C)cc4)ncnc32)c1 | 6.9 | 2.42 | 5.11 | 5.47 | 12.6 | 4.37 | 9.69 | 3.79 | 11.2 | 2.05
4 | COc1cc2ncn(-c3cc(OCc4ccccc4S(C)(=O)=O)c(C#N)s3)c2cc1OC | 88.3 | 34.9 | 76.6 | 1.64 | 8.3 | 11.7 | 47.7 | 41.8 | 76.8 | 25.9
5 | Cc1ccc(Nc2ccnc(Nc3cccc(C(N)=O)c3)n2)cc1O | 12.5 | 1.68 | 6.22 | 2.96 | 7.7 | 2.87 | 13.4 | 2.08 | 16.7 | 0.4
6 | Cc1ccc2c(-c3ccnc(Nc4ccc5c(c4)OCCO5)n3)c(-c3ccc(C(F)(F)F)cc3)nn2n1 | 5.36 | 1.96 | 3.07 | -1.46 | 0.19 | 0.37 | -0.05 | 0.66 | 1.73 | -0.06
7 | COc1cccc(-n2nc(C)c3c(N/N=C(\C)c4ccncc4)ncnc32)c1 | 0.26 | -0.19 | -0.43 | -0.32 | 1.96 | 0.47 | 1.1 | -0.51 | 0.76 | -0.2
8 | O=C1Nc2ccccc2/C1=C/Nc1ccc2[nH]c(=O)[nH]c2c1 | 27.5 | 4.86 | 27.1 | 5.79 | 41.4 | 5.46 | 14 | 2.62 | 10.9 | 3.32
9 | Cc1nc(-c2ccccc2)n2nc(NCCCN3CCOCC3)ncc12 | 4.15 | 1.2 | 2.72 | 1.4 | 1.29 | 2.43 | 4.9 | 1.85 | 3.34 | -0.89
10 | CN(C)C(=O)O[C@@H]1CN[C@@H](C#Cc2cc3ncnc(Nc4ccc(OCc5cccc(F)c5)c(Cl)c4)c3s2)C1 | -0.12 | 0.74 | 1.37 | -0.39 | 3.35 | 0.76 | 3.62 | 0.4 | 5.87 | 0.66
11 | NS(=O)(=O)c1ccc(-c2cc3ccncc3cc2OCc2ccccc2)cc1 | 0.1 | 0.25 | 1.99 | 1.24 | 3.87 | 4.45 | 17.7 | 4.29 | 26.4 | -2.14
12 | COc1cc2ncnc(Nc3ccc(C)c(O)c3)c2cc1OC | 6.46 | 1.47 | 4.13 | 5.67 | 8.15 | 6.8 | 30.9 | 3.13 | 15.8 | 2.85
13 | COc1ccc2ncnc(Nc3ccc(OCc4ccccc4)cc3)c2c1 | 3.15 | 0.07 | -0.37 | -0.28 | 2.03 | 2.24 | 7.43 | 1.39 | 11.3 | 0.5
14 | CCn1c(-c2nonc2N)nc2c(C#CC(C)(C)O)nc(OCCNC)cc21 | 11.6 | 2.05 | 7.52 | 17.5 | 81.1 | 1.63 | 3.44 | 0.5 | 1.12 | 1.74
15 | Nc1ccc(C#Cc2cncnc2Nc2ccc(OCc3cccc(F)c3)c(Cl)c2)cc1 | 2.52 | 2.36 | 1.95 | 2.97 | 1.48 | 2.04 | 10.7 | 0.63 | 7.26 | -0.22
16 | Cc1ccc2c(-c3ccnc(Nc4cccc(C(F)(F)F)c4)n3)c(-c3ccccc3)nn2n1 | 3.93 | 2.61 | 2.82 | 5.84 | 10.4 | 3.3 | 4.19 | 2.04 | 3.52 | 1.89
17 | ON=C1CCc2cc(-c3nc(C4CCNCC4)[nH]c3-c3ccncc3)ccc21 | 3.01 | 0.47 | 1.99 | -0.02 | 1.75 | 0.86 | 3.6 | 0.66 | 0.78 | -1.2
